Test results reported in PubChem BioAssay AID1456 (Vanderbilt High Throughput Screening Facility, 2008).
Among all 190,000 compounds or so, about 4,100 (2.2%) were called active. The entries come from a sample that favours actives as a whole. Values without a mark were called inactive.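 How the source made its calls: active means thallium flux slope and its plate-corrected score both differing from the plate sample mean at a set confidence after two filtering rounds, in either direction; inactive means the rest.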

Biological target: Solute carrier family 12 member 5 (Homo sapiens) (UniProt Q9H2X9)
Sequence (Q9H2X9 whole entry, looked up): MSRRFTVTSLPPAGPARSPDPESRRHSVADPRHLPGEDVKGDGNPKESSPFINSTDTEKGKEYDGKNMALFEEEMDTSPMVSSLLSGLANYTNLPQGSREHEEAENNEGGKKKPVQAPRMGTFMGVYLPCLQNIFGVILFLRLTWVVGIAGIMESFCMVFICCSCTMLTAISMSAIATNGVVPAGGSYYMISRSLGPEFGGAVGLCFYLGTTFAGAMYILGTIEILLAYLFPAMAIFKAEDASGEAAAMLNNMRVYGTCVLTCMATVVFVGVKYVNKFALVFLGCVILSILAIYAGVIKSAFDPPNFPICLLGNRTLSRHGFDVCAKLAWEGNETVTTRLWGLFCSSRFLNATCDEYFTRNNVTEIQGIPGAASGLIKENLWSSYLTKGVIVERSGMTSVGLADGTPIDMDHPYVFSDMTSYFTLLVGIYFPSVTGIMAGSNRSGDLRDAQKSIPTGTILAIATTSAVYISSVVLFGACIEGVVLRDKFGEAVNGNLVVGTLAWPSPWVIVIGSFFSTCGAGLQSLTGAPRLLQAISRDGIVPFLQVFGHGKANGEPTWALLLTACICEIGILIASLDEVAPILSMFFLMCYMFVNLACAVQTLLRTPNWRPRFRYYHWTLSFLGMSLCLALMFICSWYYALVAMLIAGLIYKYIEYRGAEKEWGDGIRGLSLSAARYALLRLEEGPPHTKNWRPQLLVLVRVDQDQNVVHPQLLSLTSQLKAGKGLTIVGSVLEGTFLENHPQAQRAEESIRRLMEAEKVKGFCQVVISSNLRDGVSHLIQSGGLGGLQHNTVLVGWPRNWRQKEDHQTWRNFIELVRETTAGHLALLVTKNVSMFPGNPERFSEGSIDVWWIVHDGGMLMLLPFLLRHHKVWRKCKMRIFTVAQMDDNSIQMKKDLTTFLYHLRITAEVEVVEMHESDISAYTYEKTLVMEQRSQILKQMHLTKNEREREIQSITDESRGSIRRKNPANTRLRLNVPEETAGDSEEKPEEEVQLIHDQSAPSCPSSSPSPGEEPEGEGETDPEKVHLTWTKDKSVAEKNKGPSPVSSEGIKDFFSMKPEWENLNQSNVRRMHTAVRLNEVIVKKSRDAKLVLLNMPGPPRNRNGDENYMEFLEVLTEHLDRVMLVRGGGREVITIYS
Test: KCC2 cotransporter modulators, thallium flux, primary screen, cell-based, HEK293 KCC2, FluoZin-2 fluorescence, MLSMR (AID 1456);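 further: slope of fluorescence scaled to starting intensity during 10 to 20 s after thallium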
Conditions: KCC2 cells, thallium flux FluoZin-2 fluorescence; at 10 µM

Compound | B-score of Tl+ flux slope (higher = more flux/activation; lower = inhibition)
O=C1Cc2ccccc2Sc2ccc(Cl)cc21 | 0.587
Cc1[nH]n(-c2ccccc2)c(=O)c1N=Nc1ccccc1C(=O)N1CCCCC1 | 5.68 (active)
COc1cccc(CNC(=O)c2n[nH]c3ccccc23)c1 | -0.482
CS(=O)(=O)N(CC(=O)Nc1ccc(Cl)c(Cl)c1)C1CCCCC1 | -0.64
Cc1ccc(N=Cc2c(O)n(-c3nccs3)c(=O)c3ccccc23)c(C)c1 | -6.91 (active)
Cc1oc(-c2ccccc2F)nc1CS(=O)(=O)CC(=O)NCCCN(C)C1CCCCC1 | -0.282
O=C(O)CS/C(=C\c1ccc(F)cc1)c1nc2ccccc2s1 | -7.14 (active)
C#CCNC(=O)C1=C[C@@H](c2ccccc2)[C@H](CCCO)[C@@H](OCC)O1 | 0.698
COc1ccc(C(=O)Nc2cccc(S(C)(=O)=O)c2)cc1 | -0.0335
O=C(NNC(=O)c1csc(-c2cccnc2)n1)Nc1ccc(Cl)cc1 | -0.334
O=C(Cn1nnc(-c2ccccc2)n1)NCc1ccc2c(c1)OCO2 | -1.86
CCC(C(=O)OCC(=O)Nc1ccc(C(=O)Nc2ccc(OC)cc2)cc1)c1ccccc1 (configuration not stated) | -0.012
O=C(CCSc1ccccc1)N1CCN(c2ccccc2F)CC1 | -1.46
NC(=S)Nc1c(Cl)cccc1Cl | 0.0214
O=C(CNCc1ccco1)Nc1cc(S(=O)(=O)N2CCOCC2)ccc1N1CCCC1 | -0.873
COC(=O)CSc1ncnc2c1cnn2-c1ccc(C)cc1C | 0.528
O=C(COc1ccccc1)NCc1ccc2c(c1)OCO2 | -0.24
COc1ccc(N=Nc2ccc(O)c(P(=O)(c3ccccc3)c3ccccc3)c2)cc1 | -0.282
COc1ccc(-n2c(=S)[nH]c3sc4c(c3c2=O)CCc2ccccc2-4)cc1 | 11.6 (active)
CCCCn1c(SCC(=O)NCC2CCCO2)nc2ccc(N3CCOCC3)cc2c1=O (configuration not stated) | 7.18 (active)
O=C(NN1C(=O)C2CCCCC2C1=O)c1ccco1 (configuration not stated) | -1.74
Cc1ccc(-c2nc3ccccc3[nH]c2=O)cc1 | 0.871
Cc1ccc(OC(=O)c2cc3ccccc3o2)cc1 | 0.278
O=C(CCn1nnc2ccccc2c1=O)N[C@@H](Cc1c[nH]c2ccccc12)C(=O)O | 0.807
O=C(Oc1c(-c2ccco2)oc2ccccc2c1=O)c1cccnc1 | 40.4 (active)

Compound | B-score of Tl+ flux slope (higher = more flux/activation; lower = inhibition)
COc1ccccc1N1CCN(C(=O)CSc2nnc(-c3ccoc3C)o2)CC1 | -1.44
COc1ccc(CC(=O)NCC(=O)N/N=C/c2cc(Br)ccc2OC)cc1 | -1.94
COCc1cc(=O)oc2cc(NS(=O)(=O)c3ccc(C)cc3)ccc12 | 0.0356
Cc1cccc(NC(=O)NC(=S)NC(=O)c2ccccc2)c1 | 16.4 (active)
O=C(NCc1ccco1)C1CCCN1S(=O)(=O)c1ccccc1C(F)(F)F (configuration not stated) | 0.797
CC(=O)OCCOCn1cnn2c(=O)c(Br)c(C)nc12 | 0.438
CC(C)n1c(O)c(N=Nc2ccccn2)c2ccccc21 | 5.67 (active)
N#Cc1c(-c2cccs2)nc(SCC(=O)c2ccc(Br)cc2)[nH]c1=O | -4.31
C/C(=N\NC(=O)C(N)=O)c1ccc2c(c1)OCCO2 | 0.474
O=C(CCl)Nc1cccc(CP(=O)(c2ccccc2)c2ccccc2)c1 | -0.0445
Cc1ccc(Cl)cc1-c1ccc(/C=N/n2cnnc2)o1 | 0.473
COc1ccc2[nH]c(=O)c(CNc3ccc(C)c(C)c3)cc2c1 | 0.158
CNC(=S)N/N=C/c1ccc(N2CCOCC2)s1 | 1.59
CCOc1ccccc1N1CN(Cc2ccccc2)CNC1=S | -0.426
O=C(CSCc1ccccc1)N1CCc2ccccc21 | -2.43 (active)
CCOC(=O)C1CCN(c2c(Nc3cc(C)cc(C)c3)c(=O)c2=O)CC1 | 0.776
COc1ccc(Cl)cc1C(=O)NNC(=O)c1nc2nc(C)cc(C)n2n1 | -1.53
CCOC(=O)N1CCN(c2c(NCCN3CCN(c4ccccc4F)CC3)c(=O)c2=O)CC1 | 0.85
O=C(Nc1ccc2ccccc2c1)/C(=C\c1ccc2c(c1)OCO2)NC(=O)c1ccco1 | 0.0996
C=CCNC(=S)NNC(=O)c1ccc(Br)o1 | 0.645
COc1ccc(NC(=O)N2CCC(Cc3ccccc3)CC2)cc1 | -5.5 (active)
Cc1csc(NC(=S)Nc2cccc(Cl)c2)n1 | 63.6 (active)
COc1ccc(C2CC(c3ccc(Cl)cc3Cl)Nc3nc(N)nn32)cc1OC (configuration not stated) | 1.07
COc1ccccc1CNC(=O)Cn1c(=O)oc2cc(Cl)ccc21 | 0.172
NC(=S)N/N=C/c1coc2cc(Cl)ccc2c1=O | 1.23

Compound | B-score of Tl+ flux slope (higher = more flux/activation; lower = inhibition)
CC(C)CNC(=O)COC(=O)/C=C/c1ccco1 | 0.238
C=CCNC(=O)CSc1nc2scc(-c3ccco3)c2c(=O)n1CC=C | -0.677
CC(C)c1ccc2c(c1)c(SC(C)(C)C)c(CC(C)(C)C(=O)O)n2Cc1ccc(Cl)cc1 | 6.52 (active)
CC(=O)NCc1ccc(S(=O)(=O)NC2CCN(Cc3ccccc3)CC2)cc1 | -1.54
CCOc1ccc(C2NC(=S)NC3=C2CCc2ccccc23)cc1 (configuration not stated) | 0.359
CC(=O)c1sc(NC(=O)c2ccc(C)cc2)nc1C | 0.0252
Cc1cccc(C(=O)NC(=S)N2CCN(c3ccc([N+](=O)[O-])cc3)CC2)c1 | 1.26
O=C(Nc1ccn(Cc2ccc(F)cc2)n1)c1ccncc1 | -1.12
C/C(=N/NC(=O)c1cc(Cl)ccc1O)C12CC3CC(CC(C3)C1)C2 | 4.51 (active)
CC1=C(C(N)=O)C(c2ccc3c(c2)OCO3)n2nc(-c3cccc(C)c3)nc2N1 (configuration not stated) | -0.546
N#Cc1c(NCCO)ccc([N+](=O)[O-])c1NCCO | -0.904
Cc1nc(SCc2ccc(F)cc2)c([N+](=O)[O-])[nH]1 | -4.77 (active)
COc1ccc(-n2c(C)csc2=S)cc1 | 0.0167
COC(=O)c1ccccc1NC(=S)NC(=O)c1ccccc1F | 4.93
Cc1ccc(N2C(=O)CN=C2Nc2nc(C)cc(C)n2)cc1 | 0.73
Cc1onc(-c2ccccc2)c1C(=O)N=C(N)c1ccc(Cl)cc1 | 1.42
COc1ccc(C(=O)NC(=S)NNC(=O)c2c(-c3ccccc3)noc2C)cc1 | 11.1 (active)
COc1cccc(N2C(=O)CC(N3CCc4ccccc4C3)C2=O)c1 (configuration not stated) | 0.0221
CCOc1ccc(NS(=O)(=O)c2ccc(C)c(C(N)=O)c2)cc1 | -0.277
COC(=O)N(NC(=O)C(O)(C(C)C)C(C)C)c1ccccc1 | -1.84
NNC(=O)c1cccc(COCC(F)(F)C(F)F)c1 | -0.618
CCCc1nc2sc3c(c2c(=O)n1NC(=O)CCCl)CCCC3 | -1.28
O=C(CSc1nnc(-c2c[nH]c3ccccc23)o1)c1ccccc1 | 0.154
O=C1NC(c2cccc(Cl)c2)Nc2ccccc21 (configuration not stated) | 0.445
Cc1cc(N)n(-c2ccc(S(=O)(=O)N3CCCC3)cc2[N+](=O)[O-])n1 | -0.0325

Compound | B-score of Tl+ flux slope (higher = more flux/activation; lower = inhibition)
CCOC(=O)N1CCN(CC(=O)Nc2cc(C)nn2-c2nc3ccccc3s2)CC1 | -0.634
S=c1[nH]nc(-c2cccs2)n1/N=C/c1cccs1 | 8.64
CCC(C)(C)NC(=O)C(c1ccc(O)cc1)N(C(=O)Cn1nnc2ccccc21)c1ccc(NC(C)=O)cc1 (configuration not stated) | 1.51
CCc1ccc(-n2c(SCc3cc(=O)n4cc(Br)ccc4n3)nc3[nH]ncc3c2=O)cc1 | -1.01
O=C(NCc1cccnc1)C(=O)Nc1nc(-c2ccccc2)cs1 | -0.384
CCO[C@H]1OC(C(=O)N2CCN(Cc3ccccc3)CC2)=C[C@@H](c2cn(C(C)=O)c3ccccc23)[C@@H]1CCCO | -0.421
O=C(CCc1ccccc1)Nc1ncc([N+](=O)[O-])s1 | -3
O=C(Nc1cccc(Cl)c1)Nc1nnc(-c2ccccc2)o1 | 3.17
O=C(COC(=O)c1ccc(S(=O)(=O)Nc2ccccc2)cc1)NCC1CCCO1 (configuration not stated) | 0.0831
CC(C)(C)c1ccc(C(=O)NCC(=O)OCN2C(=O)c3ccccc3C2=O)cc1 | 2.84 (active)
C/C=N/N(c1ccccc1)c1ccccc1 | 0.121
CC(=O)NNc1cc(=O)c2c(=O)n(C)c(=O)n(C)c2[nH]1 | 6.19 (active)
CC1CCN(Cc2nc(-c3ccc(Cl)cc3)no2)CC1 | -0.00541
CC1CCCCN1S(=O)(=O)c1ccc(C(=O)Nc2nnc(-c3cccs3)o2)cc1 (configuration not stated) | 6.64 (active)
COC(=O)c1sccc1NC(=O)c1cc(OC)c(OC)c(OC)c1 | -5.91 (active)
CCCCOc1ccc(CON(C(C)=O)C(C)=O)cc1Cl | 0.181
Fc1ccc(COc2ccc(-c3nnco3)cc2)cc1 | -1.14
O=C(Nc1ccc([N+](=O)[O-])cc1)C1CC12CCC2 (configuration not stated) | -0.552
COc1cc(/C=C2/C(=O)ON=C2C)ccc1OCc1cccc(F)c1 | 0.0292
CCn1c(O)c(N=NC(=O)c2cccc(S(=O)(=O)N3CCCCC3)c2)c2ccccc21 | -0.0952
Cc1ccc(Cl)c(OCC(=O)NN2CCN(C)CC2)c1 | 0.242
COc1ccc2[nH]c3ccc(OC)cc3c2c1 | 0.0914
